Laboratory results published in article PMC5540273 (PLoS ONE, 2017).

Experiments:
Conditions in all cases: concentration: 1 μM, replicates: in singlicate; n = 1
CHEK1 = system: CHEK1
CHEK2 = system: CHEK2
CIT = system: CIT
CLK1 = system: CLK1
CLK2 = system: CLK2
CLK3 = system: CLK3
CLK4 = system: CLK4
CSF1R-autoinhibited = system: CSF1R-autoinhibited
CSF1R = system: CSF1R
CSK = system: CSK
CSNK1A1L = system: CSNK1A1L
CSNK1A1 = system: CSNK1A1
CSNK1D = system: CSNK1D
CSNK1E = system: CSNK1E
CSNK1G1 = system: CSNK1G1
CSNK1G2 = system: CSNK1G2
CSNK1G3 = system: CSNK1G3
CSNK2A1 = system: CSNK2A1
CSNK2A2 = system: CSNK2A2
CTK = system: T1, CTK
T1 construct: gene MATK
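Also: KINOMEscan kinase panel screen.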

Row | SMILES | %Inh (CHEK1) | %Inh (CHEK2) | %Inh (CIT) | %Inh (CLK1) | %Inh (CLK2) | %Inh (CLK3) | %Inh (CLK4) | %Inh (CSF1R-autoinhibited) | %Inh (CSF1R) | %Inh (CSK) | %Inh (CSNK1A1L) | %Inh (CSNK1A1) | %Inh (CSNK1D) | %Inh (CSNK1E) | %Inh (CSNK1G1) | %Inh (CSNK1G2) | %Inh (CSNK1G3) | %Inh (CSNK2A1) | %Inh (CSNK2A2) | %Inh (CTK)
1 | Cc1c2ccc(N(C)c3ccnc(Nc4cccc(S(N)(=O)=O)c4)n3)cc2nn1Cc1ccccc1.Cl.Cl [GW787226] | 0% | 8% | 6% | 0% | 12% | 0% | 0% | 64% | 100% | 9% | 0% | 15% | 0% | 0% | 0% | 0% | 0% | 0% | 1% | 26%
2 | COc1cc2ncn(-c3cc(OCc4sccc4Cl)c(C(N)=O)s3)c2cc1OC [GSK448459] | 0% | 6% | 27% | 39% | 23% | 2% | 14% | 0% | 18% | 10% | 6% | 0% | 16% | 28% | 4% | 0% | 13% | 25% | 34% | 0%
3 | O=c1cc(N2CCOCC2)nc2n(Cc3cccc(F)c3)ccn12 [GSK2297430] | 0% | 0% | 26% | 33% | 0% | 30% | 45% | 0% | 0% | 0% | 18% | 20% | 15% | 35% | 9% | 1% | 13% | 0% | 0% | 0%
4 | NS(=O)(=O)CCc1cccc(Nc2nccc(-c3c(-c4cccc(NC(=O)c5c(F)cccc5F)c4)nn4ccccc34)n2)c1 [GSK336735] | 4% | 0% | 53% | 27% | 10% | 100% | 21% | 21% | 99.7% | 97.5% | 7% | 0% | 33% | 90.4% | 14% | 5% | 19% | 9% | 9% | 0%
5 | CC(C)Oc1ccc2c(-c3ccnc(Nc4ccc(N5CCN(C)CC5)cc4)n3)cnn2n1 [GW696155] | 0% | 67% | 98.7% | 97% | 96.8% | 1% | 93.7% | 58% | 65% | 34% | 0% | 46% | 37% | 28% | 28% | 0% | 19% | 94.6% | 98.9% | 0%
6 | CCc1ccnc(/C=C/c2n[nH]c3cc(Sc4ccccc4C(=O)NC)ccc23)c1 | 0% | 8% | 0% | 0% | 0% | 0% | 0% | 66% | 99.9% | 12% | 0% | 26% | 8% | 0% | 0% | 0% | 0% | 0% | 0% | 0%
7 | COC(=O)Nc1nc2cc(Oc3ccc(NC(=O)Nc4cc(F)ccc4F)cc3)ccc2[nH]1.Cl [GW701424] | 0% | 21% | 99% | 29% | 0% | 14% | 40% | 50% | 99.7% | 0% | 13% | 0% | 9% | 26% | 0% | 0% | 21% | 0% | 6% | 0%
8 | O=C(Nc1cccc(-c2nn3ncccc3c2-c2ccnc(Nc3cccc(C(F)(F)F)c3)n2)c1)c1c(F)cccc1F [GSK299495] | 5% | 0% | 0% | 18% | 100% | 0% | 25% | 8% | 98.1% | 88% | 24% | 0% | 12% | 82% | 0% | 0% | 18% | 0% | 0% | 0%
9 | COc1ccc(Nc2ncc(C#N)c(Nc3ccccc3C(N)=O)n2)cc1N1CCN(C)CC1.Cl [GSK1558669] | 100% | 78% | 69% | 99.8% | 99.3% | 85% | 99.7% | 67% | 99.9% | 85% | 97.3% | 82% | 66% | 78% | 50% | 0% | 27% | 99.7% | 99.9% | 56%
10 | CCc1nc(-c2cccc(C)c2)c(-c2ccnc(NCc3ccccc3)c2)s1 | 0% | 10% | 29% | 0% | 11% | 0% | 0% | 0% | 6% | 0% | 11% | 8% | 29% | 8% | 0% | 0% | 0% | 0% | 0% | 17%
